Inhibition data for 95 compounds are collected here from PubChem BioAssay AID1445 (SRMLSC, 2008).

The inhibition is the change of the read-out against control, counted positive when it falls.

Out of some 220,000 compounds screened, about 910 (0.41%) were called active.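 Rule for the calls: active = primary inhibition above the hit cutoff, then over 50% inhibition at one or more dose response concentrations (cut at about 23% in these data, passing the limit was not always enough); inconclusive = conflicting primary data, or primary hits not chosen for dose response; inactive = low primary inhibition, or under 50% at every dose.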 Shown is part of a subset that was picked to be rich in actives. Measured potencies and affinities stand elsewhere.

Chain of Aminopeptidase N (Plasmodium falciparum (isolate 3D7)) (O96935 whole entry, looked up): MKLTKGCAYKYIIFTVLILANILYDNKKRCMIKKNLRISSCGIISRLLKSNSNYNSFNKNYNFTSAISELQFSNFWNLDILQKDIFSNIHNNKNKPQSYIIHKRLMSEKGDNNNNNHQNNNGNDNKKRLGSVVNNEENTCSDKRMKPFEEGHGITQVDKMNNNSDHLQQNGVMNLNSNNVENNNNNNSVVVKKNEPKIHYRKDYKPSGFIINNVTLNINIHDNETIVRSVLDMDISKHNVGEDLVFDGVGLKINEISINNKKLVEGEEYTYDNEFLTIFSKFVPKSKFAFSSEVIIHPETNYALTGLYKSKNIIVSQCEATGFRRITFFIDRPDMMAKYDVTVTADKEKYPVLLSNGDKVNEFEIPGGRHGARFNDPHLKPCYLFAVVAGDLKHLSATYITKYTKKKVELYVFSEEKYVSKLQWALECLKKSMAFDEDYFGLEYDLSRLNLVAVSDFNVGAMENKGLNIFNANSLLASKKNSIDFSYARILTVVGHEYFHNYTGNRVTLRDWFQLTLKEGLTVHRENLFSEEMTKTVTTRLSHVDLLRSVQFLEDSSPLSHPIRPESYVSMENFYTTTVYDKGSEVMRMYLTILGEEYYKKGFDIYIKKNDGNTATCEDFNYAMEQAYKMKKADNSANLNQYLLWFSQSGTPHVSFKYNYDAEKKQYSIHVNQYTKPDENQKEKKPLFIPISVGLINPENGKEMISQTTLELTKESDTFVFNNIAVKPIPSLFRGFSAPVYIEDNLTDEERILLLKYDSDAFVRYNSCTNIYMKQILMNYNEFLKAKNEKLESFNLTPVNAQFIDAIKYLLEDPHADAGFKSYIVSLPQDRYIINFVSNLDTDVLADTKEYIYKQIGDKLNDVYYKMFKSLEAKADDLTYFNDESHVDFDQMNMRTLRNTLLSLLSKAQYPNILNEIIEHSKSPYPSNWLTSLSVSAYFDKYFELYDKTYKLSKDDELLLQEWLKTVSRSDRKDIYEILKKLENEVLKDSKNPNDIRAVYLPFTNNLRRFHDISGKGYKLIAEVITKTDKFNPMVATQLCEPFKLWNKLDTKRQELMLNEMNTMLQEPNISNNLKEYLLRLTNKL

This assay addresses Aminopeptidase N (Plasmodium falciparum (isolate 3D7)) (UniProt O96935). Kind of assay: P. falciparum M1AAP inhibitors, biochemical, fluorogenic H-Leu-NHMec substrate, 1536-well (AID 1445).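 Note: plate controls were DMSO full reaction for no effect and no enzyme background for full effect.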 As to conditions: recombinant M1AAP, H-Leu-NHMec fluorogenic kinetic assay; at 30 µM, stronger effect = higher value unless noted.
For the compound `O=C(N/N=C/c1cccc(O)c1)c1ccc(NC(=O)c2cccc([N+](=O)[O-])c2)cc1`, the inhibition is 3.44% (inactive).
As for `CCc1nnc(NC(=O)CSc2nnc(CNC(=O)c3ccc(OC)c(OC)c3)o2)s1`, the inhibition was 0.34% (inactive).
In the case of `COC(=O)c1cc(=O)n(Cc2ccc3c(c2)OCO3)c(=Nc2ccc(F)cc2)s1`, the inhibition was 15.5% (inactive).
As to `Cc1cccc(-n2ccnc2SCC(=O)Nc2ccc3c(c2)OCCO3)c1`, the inhibition was 3.89% (inactive).
Regarding `Nc1ccc(C(=O)OCC(=O)c2cccc([N+](=O)[O-])c2)cc1`, the inhibition was -2.36% (inactive).
For the compound `O=C(C(=O)N1CCN(c2cccc(Cl)c2)CC1)c1c[nH]c2ccccc12`, the inhibition is 2.96% (inactive).
The same measure for `Cc1cc(NC(=O)c2cncc(Br)c2)n(-c2ccccn2)n1`: 1.7% (inactive).
On to `Cc1ccc(N2/C(=N/c3nc(C)cc(C)n3)NC(=O)CC2C(=O)O)cc1` (stereo not given), for which the inhibition was -5.89% (inactive).
As to `Cc1cc(=O)oc2cc(Oc3ccc(C(N)=O)cc3[N+](=O)[O-])ccc12`, the inhibition is 30% (inactive).
For the compound `COc1ccc(C2CC(c3ccccc3)=NN2C(=O)COC(=O)C2CC2)cc1` (stereo not given), the inhibition is 8.28% (inactive).
Consider `CCc1nnc(NC(=O)c2ccc3ccccc3n2)s1`, for which the inhibition was 18.2% (inactive).
The same measure for `CC(C)NS(=O)(=O)c1ccc(CCC(=O)Nc2ccc3c(c2)OCO3)cc1`: 9.11% (inactive); for `COc1ccc(/C=C/C(=O)c2ccc(Cl)s2)cc1O`: 9.54% (inactive).
Regarding `C/C(=N\NC(=O)c1cc2ccccc2cc1O)c1cc2ccccc2o1`, the inhibition was 3.43% (inactive).
The value for `COc1ccc(-n2c(=O)c3c4c(sc3n(CC(N)=O)c2=O)CCCCC4)cc1` was 4.45% (inactive).
For the compound `CC(=O)NN1C(=O)c2ccccc2NC1c1ccoc1` (stereo not given), the inhibition is 4.92% (inactive).
Take `C(=N\Nc1nc2ccccc2[nH]1)/c1ccncc1`: the inhibition was 5.02% (inactive).
The same measure for `CCN(CCO)c1nc(SC)nc2c1sc1nc(-c3ccco3)c3c(c12)CCC3`: 20% (inactive).
For `CC(=O)Nc1ccc(OCC(O)Cn2c(CO)nc3ccccc32)cc1` (stereo not given), the inhibition is 6.49% (inactive).
In the case of `Cc1ccc(CSc2ncccc2C(=O)O)cc1`, the inhibition was 1.82% (inactive).
Consider `CCNc1nc(SC(C)C(=O)Nc2ccccc2)nc(N(C)C)n1` (stereo not given), for which the inhibition was 0.28% (inactive).
The same measure for `Cc1ccc2[nH]c(=O)c(CN(Cc3ccco3)S(=O)(=O)c3c(C)ccc4nsnc34)cc2c1`: 24.1% (active); for `COc1ccc(NC(=O)Nc2cccc(Cl)c2Cl)c(OC)n1`: 4.95% (inactive); for `Nc1cc(-c2cccc(F)c2)nn1S(=O)(=O)c1cccc2nsnc12`: 6.59% (inactive).
Turning to `CCCCn1c(NS(=O)(=O)c2ccc(C)cc2)c(S(=O)(=O)c2ccccc2)c2nc3ccccc3nc21`, the inhibition is 11.6% (inactive).
On to `Cc1c(N2C(=O)/C(=C\c3ccccc3O)SC2=S)c(=O)n(-c2ccccc2)n1C`, for which the inhibition was 13% (inactive).
Regarding `Clc1cnc(N/N=C/c2cccs2)c(Cl)c1`, the inhibition was 4.04% (inactive).
The value for `CSc1ccccc1NC(=O)CN(C)CC(=O)NCc1ccccc1` was -1.28% (inactive); that for `O=C(Nc1ccc(-n2cnnn2)cc1)C1CCCN1C(=O)NC1CCCCC1` (stereo not given) was 3.93% (inactive).
In the case of `COc1ccccc1C(=O)NNC(=O)c1ccc(Cl)cc1`, the inhibition was -4.03% (inactive).
Regarding `Cc1ccc(S(=O)(=O)Nc2nc(C)c(C(=O)NNS(=O)(=O)c3ccccc3)s2)cc1`, the inhibition was 3.2% (inactive).
The same measure for `Cc1c(O)ccc2c3c(c(=O)oc12)CCCC3`: 20.9% (inactive).
As for `CC1(C)CC(=O)C(C=NCCN2CCN(C(=S)NC3CCCCC3)CC2)=C(O)C1`, the inhibition is -1.18% (inactive).
For `O=C(Cn1cnc([N+](=O)[O-])n1)N/N=C/c1ccc(O)cc1O`, the inhibition was 2.52% (inactive).
Regarding `COc1ccc(OC)c(/C=C2\SC(=S)N(N3CCOCC3)C2=O)c1`, the inhibition was 6.71% (inactive).
Take `CSc1ncc(Cl)c(C(=O)Nc2ccc(NC(C)=O)cc2)n1`: the inhibition was 1.65% (inactive).
`CCN1CCN(C(c2cc3cc4c(cc3[nH]c2=O)OCO4)c2nnnn2C(C)(C)CC)CC1` (stereo not given): the inhibition is 12.6% (inactive).
As to `Cc1ccc(Cn2c(SCCN3CCOCC3)nc3c2c(=O)n(C)c(=O)n3C)cc1`, the inhibition is 23.8% (active).
The value for `O=C(CCN1CCOCC1)Nc1cccc(Br)c1` was -4.3% (inactive); that for `CC(=O)N1N=C(c2c(-c3ccccc3)c3cc(C)ccc3[nH]c2=O)CC1c1ccco1` (stereo not given) was 20% (inactive).
The same measure for `CNC(=O)Nc1cccc(-c2ccnc(C)n2)c1`: 0.72% (inactive); for `CC(=O)c1ccc(N2CCN(C(=S)NCCCN(C)C)CC2)cc1`: 6.58% (inactive).
As to `[2H]c1c([2H])c([2H])c(-c2nc(N3CCCCCC3)sc2C(=O)c2ccccc2)c([2H])c1[2H]`, the inhibition was 6.9% (inactive).
Regarding `CCOC(=O)NNS(=O)(=O)c1cc(Br)ccc1Br`, the inhibition is -1.42% (inactive).
For `CC(=O)NC(=S)NNC(=O)COc1ccc([N+](=O)[O-])cc1`, the inhibition is -19.9% (inactive).
Regarding `O=C1OC(c2cccs2)=N/C1=C/c1ccc(-c2cccc(C(=O)O)c2)o1`, the inhibition was 10.5% (inactive).
Regarding `O=C(O)c1cccc2c1C(=O)c1ccccc1C2=O`, the inhibition was 15.9% (inactive).
The same measure for `Cc1cc2cc(CCNC(=O)c3ccc(S(=O)(=O)N4CCOCC4)cc3)c(=O)[nH]c2cc1C`: 0.05% (inactive).
Consider `COc1cccc(C2=NN(C(=O)CCCC(=O)O)C(c3cccs3)C2)c1` (stereo not given), for which the inhibition was 2.4% (inactive).
`COC(=O)c1ccccc1NC(=O)Cn1c(-c2nonc2N)nc2ccccc21`: the inhibition was 0.73% (inactive).
The value for `c1cc2c(cc1C1=NNC(=NC3CC3)SC1)OCCO2` was 8.68% (inactive).
`O=C(O)c1ccccc1-c1nc2ccccc2[nH]1`: the inhibition was 0.23% (inactive).
Regarding `O=C(CNC(=O)c1ccc(S(=O)(=O)N2CCCC2)cc1)N/N=C/c1ccc(Cl)cc1`, the inhibition is 3.87% (inactive).
Turning to `CCOC(=O)Cc1csc(NS(=O)(=O)c2ccc3c4c(cccc24)C(=O)N3CC)n1`, the inhibition was 23.4% (active).
Take `CCOCCCNC(=O)CCC(=O)NNc1nc2ccccc2c2nc(C)nn12`: the inhibition was 1.55% (inactive).
Turning to `CC(C)(O)C(=O)N=Nc1c(O)[nH]c2ccccc12`, the inhibition is 1.86% (inactive).
The same measure for `O=S(=O)(Nc1nccs1)c1cc(Cl)ccc1Cl`: 25.8% (active); for `COc1ccc(C2CC(=O)NC3=C2C(=O)CCC3)cc1Cl` (stereo not given): -1.4% (inactive).
The value for `COc1ccc2cc3cc(C(=O)NCCN4CCN(c5ccccc5F)CC4)oc3nc2c1` was -0.03% (inactive); that for `CCC(=O)c1ccc(N2CCN(S(=O)(=O)c3ccccc3)CC2)c(F)c1` was -2.32% (inactive); that for `CC1(C)Nc2ccccc2C(=O)N1NS(=O)(=O)c1ccccc1` was 2.35% (inactive).
As for `O=C(O)CCCC(=O)Nc1ccc(Sc2ccc([N+](=O)[O-])cc2)cc1`, the inhibition is 2.99% (inactive).
As for `O=C(COC(=O)/C=C/c1ccc(S(=O)(=O)N2CCOCC2)cc1)NCc1ccccc1`, the inhibition was 7.02% (inactive).
On to `COc1cccc(NC(=S)N(CCc2ccc(OC)c(OC)c2)Cc2ccccn2)c1`, for which the inhibition was 4.47% (inactive).
The same measure for `Cc1nc(-c2cccc(NS(=O)(=O)c3ccc4ccccc4c3)c2)cs1`: 11.2% (inactive).
On to `COc1cccc(OC)c1C(=O)Nn1c(-c2cccc(C)c2)nc2ccccc2c1=O`, for which the inhibition is 6.13% (inactive).
Consider `CCOc1ccc(C(=O)NC(=S)Nc2cccnc2)cc1[N+](=O)[O-]`, for which the inhibition is 6.68% (inactive).
Regarding `NC(=O)c1nnsc1Sc1c(C(N)=O)nnn1-c1cccc(N)c1`, the inhibition is 4.16% (inactive).
On to `CCCOc1ccc(C(C)=O)cc1CSCCC#N`, for which the inhibition is 11.4% (inactive).
Consider `Cc1nnc(SCC(=O)N2CCN(C(=O)c3ccco3)CC2)n1-c1ccccc1`, for which the inhibition is -1.57% (inactive).
For the compound `O=C(Nc1ccc(F)cc1)c1ccccc1S(=O)(=O)c1ccccc1[N+](=O)[O-]`, the inhibition is 10.1% (inactive).
Consider `CC1(C)Oc2ccc3ccc(=O)oc3c2-c2cnoc21`, for which the inhibition was 50.2% (inactive).
With `COc1ccc(/C=C(/C#N)C(=O)Nc2ccc(O)cc2)cc1C(=O)O`, the inhibition was 15.9% (inactive).
The value for `Fc1ccccc1-c1nc2nc3ccccc3nc2n1CC1CCCO1` (stereo not given) was 14.5% (inactive); that for `OCCC1CN(Cc2nc(-c3ccccc3)cs2)CCN1CCc1ccccc1` (stereo not given) was 7.68% (inactive); that for `COCCCNC(=O)Cn1nnc(-c2ccc(NC(=O)c3ccccc3F)cc2)n1` was 0.6% (inactive).
`CCOc1c(Br)cc(C(N)=O)cc1OC`: the inhibition was 2.69% (inactive).
Regarding `CN(C(=O)c1ccccc1NC(=O)C(F)(F)F)c1ccccc1`, the inhibition is 4.16% (inactive).
As for `COC(=O)c1ccccc1NC(=O)CSc1nc2cccnc2n1C`, the inhibition is -3.92% (inactive).
For the compound `COC(=O)c1c(NC(=O)COC(=O)c2ccccc2O)sc2c1CCCCC2`, the inhibition is 2.42% (inactive).
As for `O=C(CCCO)CCCCCCCCC[C@H]1N[C@H](CO)[C@@H](O)[C@@H]1O`, the inhibition was 7.45% (inactive).
For the compound `COc1ccc(C(=O)NNC(=O)CSc2nnc(C)n2C)cc1`, the inhibition was 1% (inactive).
The same measure for `O=C(/C=C/c1cccc([N+](=O)[O-])c1)NCc1ccc2c(c1)OCO2`: 6.01% (inactive); for `O=C(CCCn1ncn2c(cc3occc32)c1=O)N1CCc2ccccc2C1`: 2.44% (inactive); for `O=C1C2=C(c3ccccc31)[N+](=O)[C@@H]1CCCC[C@@H]1N2[O-]`: 8.78% (inactive).
Take `CCN(CC)c1ccc2c(C)c(CN3CCOCC3)c(=O)oc2c1`: the inhibition was 7.04% (inactive).
As for `COc1cc(OC)c2c(C)cc(=O)oc2c1C(CCN1CCN(c2ccccc2)CC1)c1ccc2c(c1)OCO2` (stereo not given), the inhibition was 1.4% (inactive).
Consider `Cn1c(Sc2ccccc2Cl)c(C=O)c2ccccc21`, for which the inhibition is 3.59% (inactive).
In the case of `COc1ccc(S(=O)(=O)N(NC2=NS(=O)(=O)c3ccccc32)C(=O)C(C)C)cc1`, the inhibition was 9.06% (inactive).
Consider `O=C(O)c1cccc(S(=O)(=O)Nc2ccc3oc(=O)sc3c2)c1`, for which the inhibition is 89.5% (inactive).
The value for `O=C(O)C(c1ccccc1)C1(O)CCCC1` (stereo not given) was 16.5% (inactive).
For the compound `O=c1[nH]c2ccc(NC(=S)NCc3ccccc3)cc2[nH]1`, the inhibition was -4.38% (inactive).
Regarding `COc1ccccc1/C=C1\SC(=S)N(N2C(=O)CCCC2=O)C1=O`, the inhibition was 3% (inactive).
The value for `CCNC(=O)COc1ccc(/C=N/NC(=O)c2cccnc2)cc1OC` was 3.71% (inactive); that for `Oc1ccc2ccccc2c1CNc1cnc2ccccc2c1` was 24.4% (active).
